Sfp inh – blocks B. subtilis Sfp PPTase activity | AID 1490 | Q9F4F7 | Biochemical Sfp PPTase activity, qHTS | 3.5% of 310,000 active | Potency, µM, for inactives: largest response in the series, negative = inhibition, usual class: inhibitors;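 note: the enzyme is Sfp with the accession as filed and its product quenches rhodamine fluorescence; potency is the fitted concentration of half-maximal effect; 0% = enzyme reaction without inhibitor and -100% = no enzyme wells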
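Compounds were incubated with enzyme (final 15 nM) for 15 min at room temperature before substrate addition started the reaction. Fluorescence at 525 nm excitation, 598 nm emission was recorded immediately and after 30 minutes.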
Tau fibril ThT – tau fibrillization inhibition (ThT binding). Potency, µM (doses to about 57.4 µM), without a hit: at the top dose activity, negative = inhibition, actives largely listed as inhibitors. AID 1460. 2.1% of 270,000 active. recombinant tau K18 P301L, heparin-induced fibrillization, ThT fluorescence. P10636; note: potency is the fitted concentration of half-maximal effect; nearly all actives have a fitted effect of over 55% in size
Target sequence (P10636 561-689 P618L limits assumed): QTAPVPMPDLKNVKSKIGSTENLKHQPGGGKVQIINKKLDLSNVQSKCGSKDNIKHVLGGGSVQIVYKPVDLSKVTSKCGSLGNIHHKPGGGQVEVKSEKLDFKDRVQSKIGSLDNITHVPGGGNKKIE
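ThT emission at 510 nm, taken 1 hr after adding 30 uM dye, quantifies aggregates formed when 20 uM heparin acts on human tau K18 P301L for 6 hr at 37 C.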
G9a inh – blocks human histone lysine methyltransferase G9a; G9a H3K9 monomethylation, AlphaScreen, 2 h; 8.8% of 350,000 active; Potency, µM (series often up to 102 µM), for the others: top-dose activity, negative = inhibition, actives largely listed as inhibitors; Q96KQ7; note: potency is the fitted concentration of half-maximal effect; nearly all actives have a fitted effect of over 75% in size
Target sequence (Q96KQ7 913-1193 limits assumed): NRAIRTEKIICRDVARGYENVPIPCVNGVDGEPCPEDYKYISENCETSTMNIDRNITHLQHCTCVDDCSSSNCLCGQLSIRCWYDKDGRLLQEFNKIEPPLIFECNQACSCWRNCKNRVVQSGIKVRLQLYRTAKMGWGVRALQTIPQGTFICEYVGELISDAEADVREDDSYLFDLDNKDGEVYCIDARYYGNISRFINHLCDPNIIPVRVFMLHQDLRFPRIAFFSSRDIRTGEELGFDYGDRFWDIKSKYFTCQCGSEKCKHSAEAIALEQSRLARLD
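AlphaScreen detection with an anti-monomethyl H3K9 antibody quantified product after a 2 h room-temperature reaction containing 500 nM biotinylated H3K9 peptide, 20 µM SAM and 20 nM enzyme, which had been preincubated 15 min with compound.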
FBPA coupling cs – counter-screen for Giardia aldolase inhibitors: coupling enzyme system; coupling enzyme system counterscreen, AmpLite Red fluorescence; 0.67% of 290,000 active; activity change, negative = inhibition, % at 58.2 µM, hits read low; in the data active = activity change below about -30%
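Counterscreen of the coupled detection system alone, without aldolase: glyceraldehyde-3-phosphate coupling enzymes plus AmpLite Red readout. Compounds at 57.5 uM final, 10 min RT preincubation, 20 min RT reaction, fluorescence 525/598 nm.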
Tau FP inhib – blocks human tau fibril formation measured by polarization. P10636. K18 P301L tau heparin fibrillization, Alexa594 FP, 6 h. Potency, µM (doses to about 57.7 µM), without a hit: top-dose activity, negative = inhibition, usual class: inhibitors. 0.39% of 280,000 active; note: potency is the fitted concentration of half-maximal effect; nearly all actives have a fitted effect of over 55% in size
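Human K18 P301L fragment (15 uM unlabeled plus 0.24 uM Alexa 594-labeled) in 100 mM sodium acetate pH 7 with compound, aggregation induced by 20 uM heparin for 6 hr at 37 C. ThT (30 uM) added for 1 hr, then Alexa 594 FP read.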
Tau fluor cs – counter-screen for tau fibril formation inhibitors. Potency, µM (doses to about 57.7 µM), for the others: at the highest dose activity change, negative = decrease. tau K18 P301L (four-repeat tau fragment) Alexa594 fluorescence, heparin fibrillization. 0.93% of 280,000 active; note: potency is the fitted concentration of half-maximal effect; nearly all actives have a fitted effect of over 55% in size
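Human K18 P301L tau (15 uM unlabeled plus 0.24 uM Alexa 594-labeled, final) in 100 mM sodium acetate pH 7 was mixed with compound and 20 uM heparin and incubated 6 hr at 37 C.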
* = called active by the depositor; ? = inconclusive; nt = not tested or not shown; ! = a repeat was not active; [ ] = remark or other dose. A selection: hits, their analogues and other compounds. The true share with any hit is near 11%. Unless noted, calls come from the whole dose curve; as a rule, active = well fitted curve in the direction sought with a large enough effect; inconclusive = small, poorly fitted or top-dose-only effect, or another doubt; inactive = no such curve, though single readings can be large; an effect the other way counts as inactive or inconclusive. Unless noted, % is set by controls: 0 for no effect and ±100 for the full control effect.

SMILES	Sfp inh	Tau fibril ThT	G9a inh	FBPA coupling cs	Tau FP inhib	Tau fluor cs
CC1(C)Cc2c(sc(NC(=O)COc3ccc(Cl)cc3Cl)c2C(N)=O)C(C)(C)N1	-13%	nt	nt	nt	nt	nt
O=C(OCCCOC(=O)c1ccc(Br)o1)c1ccc(Br)o1	nt	nt	-29%	nt	nt	nt
COc1ccc(C(=O)N2CCC3(CCN(Cc4ccccc4OC)CC3)CC2)cc1	27%	nt	-2%[12.7 µM]	4	nt	nt
Cc1cc(C)cc(C(=O)NC(CC(N)=O)c2ccc(NC3CCCCCCCCCCC3)c([N+](=O)[O-])c2)c1 (stereo unspecified)	-9%	nt	45µM*	2	nt	nt
O=[N+]([O-])c1ccc(-c2nc(-c3ccc(F)cc3)c(-c3ccncc3)[nH]2)cc1	-29%	14µM*	35µM*	-1	?	20µM*[quencher]
C=CCOc1cccc(C2/C(=C(\O)c3ccc4c(c3)OCCO4)C(=O)C(=O)N2CCN2CCOCC2)c1 (stereo unspecified)	14%	nt	40µM*	nt	nt	nt
CCOC(=O)c1c(-c2ccc(OC)c(OC)c2)csc1NC(=O)c1ccc(F)cc1	nt	-8%	15%[59 µM]	nt	?	-13%
CCn1c(CCn2c3ccccc3c3ccccc32)n[nH]c1=S	?	-5%	22µM*	-4	1%	-15%
Cc1ccc(S(=O)(=O)N2CCCC2C(=O)NCc2ccc3c(c2)OCO3)cc1 (stereo unspecified)	-3%	-7%	nt	1	?	-12%
CCN(CC(=O)NCc1ccc(F)cc1)CC(=O)NC1CCCC1	17%	nt	-5%	2	nt	nt
O=C(O)COc1ccc2c(c1)O/C(=C\c1cccs1)C2=O	-9%	nt	-37%	10	9%	-10%
Cc1sc2nc(C(C)Sc3n[nH]c(N)n3)[nH]c(=O)c2c1C (stereo unspecified)	56µM*	?	25µM*	0	-5%	-10%
CCOC(=O)c1cc(NC(=O)c2ccccc2)c(=O)n2c1oc1ccc(Cl)cc12	nt	-6%	38%[59 µM]	nt	-8%	-20%
C=CCC1(O)CCOc2ccccc21 (stereo unspecified)	-15%	8%	nt	-2	6%	7%
Cc1c(C2Nc3ccccc3C(=O)N2O)cnn1C (stereo unspecified)	1%	8%	10µM*	1	-12%	-12%
Cc1ccc(CNC(=O)Cn2c(=O)cc(C(F)(F)F)c3c(C)nn(C)c32)cc1	nt	0%	8%[59 µM]	nt	-3%	-3%
CCCn1c(=N)n(CC(=O)c2ccc([N+](=O)[O-])cc2)c2ccccc21	?	?	40µM*	-18	5%	-28%
CCOc1ccccc1C1NC(=O)NC(C)=C1C(=O)OCc1ccccc1 (stereo unspecified)	13%	nt	-50%	-2	nt	nt
Cc1ccc(Cc2ccc(C(=O)NNC(N)=S)o2)cc1	2%	-10%	56µM*	2	-2%	-10%
Nc1n[nH]c(C2CC2)c1N=Nc1ccc(Cl)cc1	17%	10µM*	50µM*	-1	13%	16µM*[quencher]
COc1ccc(S(=O)(=O)N2CCN(C3CCCCCCC3)CC2)cc1	40µM*!	4%	8.9µM*	2	4%	-4%
CCOc1ccccc1CNC(=O)c1ccc2c(c1)N(Cc1ccc(C)cc1)CCS2	nt	?	-2%[59 µM]	nt	13%	?
Cc1cccc(NC(=O)c2ccc(C(=O)c3ccccc3)cc2)n1	nt	nt	7.9µM*	nt	nt	nt
O=C(COC(=O)COc1ccccc1)Nc1ccc(S(=O)(=O)N2CCOCC2)cc1	16%	-6%	-3%	0	-11%	-23%
COc1cc(-c2nc(-c3ccc4c(c3)-c3ccccc3S4(=O)=O)c(-c3ccccc3)[nH]2)cc(OC)c1OC	0%	-6%	45µM*	-2	11%	?
SMILES	Sfp inh	Tau fibril ThT	G9a inh	FBPA coupling cs	Tau FP inhib	Tau fluor cs
Cc1cc(N2CCOCC2)nc2ccc(NC(=S)NCc3ccc4c(c3)OCO4)cc12	8%	?	?	1	?	14µM*[quencher]
Cc1ccc(-c2[nH]ncc2CNCCc2cnn(-c3ccccc3)c2)cc1C	79µM*	-7%	-35%	-4	0%	-13%
Cc1ccccc1-n1c([C@@H]2C[C@H]2c2ccccc2)n[nH]c1=S	-4%	-16%	nt	0	3%	-12%
COC(CNC(=O)C1CCN(C(=O)c2cc3oc(C)cc3n2Cc2c(F)cccc2Cl)CC1)OC	45µM*	-13%	32µM*	-1	-10%	-13%
O=C(Cn1cc([N+](=O)[O-])cn1)Nc1ccc(Cn2cc(Br)cn2)cc1	1%	-15%	2.2µM*	-2	5%	-19%
CCOc1ccc(CC(=O)C2C(=O)CCCC2=O)cc1OCC	?	?	11µM*	1	-14%	-11%
Cc1ccc(Nc2c(-c3cccnc3)nc3ccc(Cl)cn23)cc1	nt	-10%	-1%[59 µM]	nt	1%	-19%
COc1ccc(Cc2nnc(N)s2)cc1OC	22µM*	-3%	7.9µM*	1	-10%	-1%
COC(=O)[C@@]1(Cc2ccc(OC)cc2)[C@H]2c3cc(C(=O)N4CCCC4)n(CCN4CCNC4=O)c3C[C@H]2CN1C(=O)c1ccccc1	-11%	-6%	79µM*	0	-1%	-7%
COc1ccccc1-c1nc(C#N)c(N2CCCCCC2)o1	?	?	45µM*	11	-3%	-29%
Cc1ccc(N2C(=O)CS(=O)(=O)C23C(=O)N(Cc2cccc(F)c2)c2ccccc23)cc1Cl (stereo unspecified)	nt	0%	-43%[59 µM]	nt	?	-7%
CCOC(=O)c1ccccc1NC(=O)Cn1c(=O)n(CCC(=O)NCc2ccccc2OC)c(=O)c2ccccc21	nt	5%	-6%[59 µM]	nt	0%	2%
COc1ccc(C(=O)C2CCCN(C(=O)CCc3ccccn3)C2)c(C)c1 (stereo unspecified)	12%	-5%	-1%	-1	1%	-7%
O=C(N/N=C/c1ccccc1Cl)c1nc2ccc([N+](=O)[O-])cc2c(=O)[nH]1	24%	10µM*	?	-1	1%	?
S=c1[nH]nc(-c2ccc(Cl)cc2)n1/N=C/c1cccs1	-10%	-4%	nt	6	3%	-13%
Cc1ccc(Cl)c2c1N[C@@H](c1ccc(C(=O)O)cc1)[C@H]1CC=C[C@@H]21	nt	?	?	nt	-7%	-15%
O=C(Cc1cccs1)Nc1cccc(-c2nc3cc4ccccc4cc3[nH]2)c1	29%	?	35%[59 µM]	-8	28µM*	14µM*[quencher]
O=C(CSc1ncccn1)Nc1ncc(C(F)(F)F)cc1Cl	?	-1%	20µM*	3	2%	-2%
Fc1ccc(NC(=S)Nc2nccs2)cc1	?	7%	?	-4	-2%	-20%
COc1ccccc1-n1cnc2cc(NCc3ccco3)ccc21	0%	-11%	35µM*	-6	-5%	-15%
COc1ccc(NC(=O)CSc2nncn3c2cc2occc23)c(OC)c1	nt	?	-22%[59 µM]	nt	5%	-22%
CC(C)C1Cc2c(sc(NC(=S)NC(=O)c3ccccc3)c2C#N)CO1 (stereo unspecified)	3%	-11%	-25%[59 µM]	-2	9%	-3%
O=C(O)c1ccccc1C(=O)NCc1c(Cl)cccc1Sc1ccc(Cl)cc1	12%	nt	19%[0.501 µM]	4	nt	nt
